Measured values taken from the supplement of paper PMC10849652.
The full data set covers some 8,800 targets. This sample favours those with a hit. About 0.5% of all pairs of compound and target were hits. A number with no mark means an inactive call.

Experiments:
Assay in all cases: log2 fold change, soluble protein after heating vs DMSO (PISA); higher = thermal stabilisation; K562 lysate, 10 uM; active = over 0.2 and 3.5 SD of the protein, either way, in both replicates (recomputed)
[1] = compound: C#Cc1cccc(Nc2ncnc3cc(OCCOC)c(OCCOC)cc23)c1 [erlotinib]
In short: (§1)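 Values give the log-two fold change in thermal stability against solvent controls, from duplicates. Crude K562 extract at 1 mg/mL protein, made by dounce homogenisation in PBS pH 7.4 with 1 mM MgCl2, was treated with 10 μM compound for 30 min. After 3 min heating across 48°C-58°C, aliquots were pooled, adjusted to 0.5% NP-40 at 4°C and centrifuged at 21,000xg for 90 min. The supernatant was measured by TMTpro 16plex LC-MS/MS with channel sums equalised.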

[2] = compound: C/C(=N\NC(=O)C1=CC(=CC=C1)S(=O)(=O)N2CCOCC2)/C3=C(C=CC(=C3)Cl)O
In short: as §1

[3] = compound: C1=CC(=CC=C1C2=NC3=C(N2)C=C(C=C3)C(=O)N)OC4=CC=C(C=C4)Cl
In short: as §1

[4] = compound: C1=CC2=C(C=CC(=C2)/C=C\3/C(=O)NC(=NCC4=CC=CS4)S3)N=C1
In short: as §1

[5] = compound: C1=CC2=NC=CN=C2C=C1/C=C/3\C(=O)NC(=O)S3
In short: as §1

[6] = compound: C1=CC=C(C=C1)C2=NC(=C(N2)C3=CC=NC=C3)C4=CC(=C(C=C4)Cl)O
In short: as §1

[7] = compound: C1=CC=C2C(=C1)C3=NNC4=CC=CC(=C43)C2=O
In short: as §1

[8] = compound: C1CCN(C1)C(=O)NC2=CC=CC(=C2)NC3=NC=C(C(=N3)NCCC4=CN=CN4)Br
In short: as §1

[9] = compound: C1CN(CCC1(CC2=CC=C(C=C2)Cl)N)C3=NC=NC4=C3C=CN4
In short: as §1

[10] = compound: C1COCCN1CCN2C3=CC=CC=C3N=C2NC(=O)C4=CC(=CC=C4)[N+](=O)[O-] [IRAK-1-4 Inhibitor I]
In short: as §1

[11] = compound: C=CC(=O)N1CCC[C@@H](n2nc(-c3ccc(Oc4ccccc4)cc3)c3c(N)ncnc32)C1 [ibrutinib]
In short: as §1

[12] = compound: CC(=O)c1cnc2ccc(-c3cc(Cl)c(O)c(Cl)c3)nc2c1N[C@H]1CC[C@H](CN(C)C)CC1
In short: as §1

[13] = compound: CC(C)(C)Cn1c(N)nc2ccc(-c3[nH]c(C(C)(C)C)nc3-c3ccc(F)cc3)nc21 [ralimetinib]
In short: as §1

[14] = compound: CC(C)(O)CC(=O)NCCn1ccc2ncnc(Nc3ccc(Oc4cccc(C(F)(F)F)c4)c(Cl)c3)c21
In short: as §1

[15] = compound: CC(C)C1=C2N=C(C=C(N2N=C1)NCC3=CC=CC=C3)NCCCCCCN
In short: as §1

[16] = compound: CC1=C(C(CC(=O)N1)C2=CC=C(C=C2)C(F)(F)F)C(=O)NC3=C(C=C4C(=C3)C=NN4)F
In short: as §1

[17] = compound: CC1=C(C2=C(C=C1)C(=O)C3=CC=CC=C3N2CCCN)C
In short: as §1

[18] = compound: CC1=C(C=C(C=C1)NC(=O)C2=CC(=CC=C2)C(C)(C)C#N)NC3=CC4=C(C=C3)N=CN(C4=O)C
In short: as §1

[19] = compound: CC1=C(C=C(C=C1)NC(=O)C2=CC(=CC=C2)N(C)C)NC(=O)C3=CC=C(C=C3)O
In short: as §1

[20] = compound: CC1=CC=C(C=C1)SC2=C3C=C(SC3=CN=C2)C(=O)N
In short: as §1

Sequence of UniProt Q9BZV1 (Q9BZV1 whole entry, looked up): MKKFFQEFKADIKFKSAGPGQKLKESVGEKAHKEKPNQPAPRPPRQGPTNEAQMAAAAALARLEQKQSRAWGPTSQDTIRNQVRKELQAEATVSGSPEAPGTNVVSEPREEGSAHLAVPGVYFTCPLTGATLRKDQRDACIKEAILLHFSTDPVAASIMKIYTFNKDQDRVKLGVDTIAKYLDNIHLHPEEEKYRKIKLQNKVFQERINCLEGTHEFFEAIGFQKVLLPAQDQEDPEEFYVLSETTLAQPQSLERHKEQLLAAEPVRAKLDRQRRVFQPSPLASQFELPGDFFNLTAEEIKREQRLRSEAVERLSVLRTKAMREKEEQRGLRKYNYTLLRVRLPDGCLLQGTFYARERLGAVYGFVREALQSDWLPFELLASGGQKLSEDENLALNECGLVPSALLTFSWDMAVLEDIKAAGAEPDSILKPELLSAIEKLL
Sequence of UniProt P68371 (P68371 whole entry, looked up): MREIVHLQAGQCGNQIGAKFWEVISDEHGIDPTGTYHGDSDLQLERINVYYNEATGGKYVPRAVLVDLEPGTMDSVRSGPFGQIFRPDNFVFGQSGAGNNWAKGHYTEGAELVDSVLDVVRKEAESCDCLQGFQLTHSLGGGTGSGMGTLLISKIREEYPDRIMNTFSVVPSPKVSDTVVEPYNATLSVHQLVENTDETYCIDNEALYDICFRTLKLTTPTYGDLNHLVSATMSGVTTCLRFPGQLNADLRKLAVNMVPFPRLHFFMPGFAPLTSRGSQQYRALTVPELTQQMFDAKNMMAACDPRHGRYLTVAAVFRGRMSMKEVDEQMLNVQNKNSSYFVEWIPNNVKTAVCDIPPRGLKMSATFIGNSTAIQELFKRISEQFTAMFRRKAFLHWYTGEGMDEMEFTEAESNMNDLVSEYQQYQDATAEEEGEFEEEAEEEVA
Sequence of UniProt Q96K49 (Q96K49 whole entry, looked up): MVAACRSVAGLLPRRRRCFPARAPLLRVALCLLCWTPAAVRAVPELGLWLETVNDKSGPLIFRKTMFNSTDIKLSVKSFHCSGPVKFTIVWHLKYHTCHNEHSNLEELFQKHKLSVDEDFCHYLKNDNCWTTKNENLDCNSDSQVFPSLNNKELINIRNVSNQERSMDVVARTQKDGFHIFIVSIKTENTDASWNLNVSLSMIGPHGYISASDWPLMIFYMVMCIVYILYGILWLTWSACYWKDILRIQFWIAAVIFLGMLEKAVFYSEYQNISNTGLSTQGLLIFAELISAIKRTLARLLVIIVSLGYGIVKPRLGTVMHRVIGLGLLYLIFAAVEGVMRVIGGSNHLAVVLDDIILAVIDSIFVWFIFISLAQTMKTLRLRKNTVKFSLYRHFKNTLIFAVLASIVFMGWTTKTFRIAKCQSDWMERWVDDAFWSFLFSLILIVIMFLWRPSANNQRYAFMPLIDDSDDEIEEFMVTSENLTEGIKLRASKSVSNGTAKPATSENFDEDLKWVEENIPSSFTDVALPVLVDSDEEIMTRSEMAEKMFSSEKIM
Sequence of UniProt Q15645 (Q15645 whole entry, looked up): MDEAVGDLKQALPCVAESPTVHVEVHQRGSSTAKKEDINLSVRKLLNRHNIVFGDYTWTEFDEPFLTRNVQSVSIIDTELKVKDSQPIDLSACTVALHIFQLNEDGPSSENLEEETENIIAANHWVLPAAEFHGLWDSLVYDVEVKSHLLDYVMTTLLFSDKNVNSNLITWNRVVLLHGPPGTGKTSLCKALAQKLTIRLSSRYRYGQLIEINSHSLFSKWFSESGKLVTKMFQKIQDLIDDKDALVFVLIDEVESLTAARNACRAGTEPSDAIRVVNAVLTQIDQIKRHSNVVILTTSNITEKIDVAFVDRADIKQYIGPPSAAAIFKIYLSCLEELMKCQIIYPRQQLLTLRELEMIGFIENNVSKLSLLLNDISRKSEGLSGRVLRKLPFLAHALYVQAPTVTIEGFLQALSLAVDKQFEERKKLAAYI
Sequence of UniProt O60701 (O60701 whole entry, looked up): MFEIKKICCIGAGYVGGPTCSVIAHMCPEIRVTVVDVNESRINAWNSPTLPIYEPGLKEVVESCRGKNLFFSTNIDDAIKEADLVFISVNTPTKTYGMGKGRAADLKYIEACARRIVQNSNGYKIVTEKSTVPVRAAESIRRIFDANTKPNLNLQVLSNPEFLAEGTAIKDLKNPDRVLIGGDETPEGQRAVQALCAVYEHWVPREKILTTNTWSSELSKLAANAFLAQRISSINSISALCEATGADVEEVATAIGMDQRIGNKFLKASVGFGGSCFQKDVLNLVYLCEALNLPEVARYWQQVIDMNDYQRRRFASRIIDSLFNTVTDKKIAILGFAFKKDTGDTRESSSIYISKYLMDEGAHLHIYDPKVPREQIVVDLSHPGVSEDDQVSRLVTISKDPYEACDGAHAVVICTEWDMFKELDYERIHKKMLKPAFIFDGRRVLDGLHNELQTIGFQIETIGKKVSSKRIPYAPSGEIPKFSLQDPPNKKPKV
Sequence of UniProt Q9Y4R8 (Q9Y4R8 whole entry, looked up): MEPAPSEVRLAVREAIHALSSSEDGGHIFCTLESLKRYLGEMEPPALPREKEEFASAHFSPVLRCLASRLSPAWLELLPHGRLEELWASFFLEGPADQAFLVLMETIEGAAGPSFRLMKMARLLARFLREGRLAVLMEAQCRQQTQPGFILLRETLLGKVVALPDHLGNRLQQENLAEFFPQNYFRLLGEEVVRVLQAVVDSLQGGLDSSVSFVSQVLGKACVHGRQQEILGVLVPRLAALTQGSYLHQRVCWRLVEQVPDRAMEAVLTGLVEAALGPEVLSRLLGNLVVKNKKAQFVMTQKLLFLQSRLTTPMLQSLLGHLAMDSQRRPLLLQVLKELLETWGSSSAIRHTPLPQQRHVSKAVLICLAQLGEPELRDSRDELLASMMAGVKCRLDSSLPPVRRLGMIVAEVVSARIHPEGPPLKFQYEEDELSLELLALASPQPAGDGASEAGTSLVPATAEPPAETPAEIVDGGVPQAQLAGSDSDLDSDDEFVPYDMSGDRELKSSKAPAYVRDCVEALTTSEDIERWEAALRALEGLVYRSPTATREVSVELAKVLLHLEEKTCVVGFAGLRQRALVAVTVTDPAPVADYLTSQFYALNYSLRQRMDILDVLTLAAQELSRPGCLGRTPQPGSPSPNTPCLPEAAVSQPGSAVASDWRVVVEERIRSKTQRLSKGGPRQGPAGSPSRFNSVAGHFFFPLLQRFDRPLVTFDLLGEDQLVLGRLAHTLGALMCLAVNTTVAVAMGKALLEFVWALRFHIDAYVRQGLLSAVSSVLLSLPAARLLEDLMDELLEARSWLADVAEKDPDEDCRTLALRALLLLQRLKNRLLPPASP
Sequence of UniProt Q9NUQ7 (Q9NUQ7 whole entry, looked up): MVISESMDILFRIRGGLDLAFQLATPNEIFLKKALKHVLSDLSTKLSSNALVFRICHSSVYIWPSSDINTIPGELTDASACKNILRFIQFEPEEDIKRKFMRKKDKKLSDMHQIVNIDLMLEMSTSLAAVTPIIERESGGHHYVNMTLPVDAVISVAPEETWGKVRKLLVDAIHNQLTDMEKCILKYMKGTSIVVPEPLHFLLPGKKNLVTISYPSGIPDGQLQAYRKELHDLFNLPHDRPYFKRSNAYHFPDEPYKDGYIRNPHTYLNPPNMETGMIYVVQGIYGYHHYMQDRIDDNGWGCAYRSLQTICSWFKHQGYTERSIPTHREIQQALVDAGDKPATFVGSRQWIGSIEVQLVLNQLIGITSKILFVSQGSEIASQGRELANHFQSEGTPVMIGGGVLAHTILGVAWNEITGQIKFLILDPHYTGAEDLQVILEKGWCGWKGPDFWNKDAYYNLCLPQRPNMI
Sequence of UniProt Q9UPN9 (Q9UPN9 whole entry, looked up): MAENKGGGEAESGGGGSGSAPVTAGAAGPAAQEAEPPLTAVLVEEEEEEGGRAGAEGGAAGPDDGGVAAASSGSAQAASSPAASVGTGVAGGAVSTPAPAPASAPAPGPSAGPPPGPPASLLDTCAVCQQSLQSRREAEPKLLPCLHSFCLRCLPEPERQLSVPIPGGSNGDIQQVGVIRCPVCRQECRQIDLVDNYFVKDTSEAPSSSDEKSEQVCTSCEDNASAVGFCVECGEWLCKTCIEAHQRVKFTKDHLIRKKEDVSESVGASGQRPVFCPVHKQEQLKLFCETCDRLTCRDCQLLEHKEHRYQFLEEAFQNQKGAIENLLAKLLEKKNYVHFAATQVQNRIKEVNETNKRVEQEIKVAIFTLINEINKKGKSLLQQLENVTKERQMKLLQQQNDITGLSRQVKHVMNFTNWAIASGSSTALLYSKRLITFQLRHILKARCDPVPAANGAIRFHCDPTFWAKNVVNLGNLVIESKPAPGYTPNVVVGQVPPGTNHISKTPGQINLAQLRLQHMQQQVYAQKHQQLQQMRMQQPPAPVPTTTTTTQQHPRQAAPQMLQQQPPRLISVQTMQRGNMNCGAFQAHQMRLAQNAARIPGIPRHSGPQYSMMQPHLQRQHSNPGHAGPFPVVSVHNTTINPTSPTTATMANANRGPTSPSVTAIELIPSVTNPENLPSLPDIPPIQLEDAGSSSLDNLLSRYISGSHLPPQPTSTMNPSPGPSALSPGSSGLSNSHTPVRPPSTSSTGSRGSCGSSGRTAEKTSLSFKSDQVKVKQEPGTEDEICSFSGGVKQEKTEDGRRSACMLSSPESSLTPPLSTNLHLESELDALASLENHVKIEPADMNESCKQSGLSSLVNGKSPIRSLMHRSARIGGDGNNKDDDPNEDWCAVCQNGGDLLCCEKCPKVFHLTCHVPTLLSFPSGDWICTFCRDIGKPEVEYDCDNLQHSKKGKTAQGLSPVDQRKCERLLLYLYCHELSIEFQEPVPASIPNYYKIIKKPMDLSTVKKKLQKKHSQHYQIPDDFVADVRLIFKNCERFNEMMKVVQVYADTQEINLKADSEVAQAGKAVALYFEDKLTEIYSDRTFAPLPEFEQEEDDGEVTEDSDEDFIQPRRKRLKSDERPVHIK

Target	log2 fold change [1]	log2 fold change [2]	log2 fold change [3]	log2 fold change [4]	log2 fold change [5]	log2 fold change [6]	log2 fold change [7]	log2 fold change [8]	log2 fold change [9]	log2 fold change [10]	log2 fold change [11]	log2 fold change [12]	log2 fold change [13]	log2 fold change [14]	log2 fold change [15]	log2 fold change [16]	log2 fold change [17]	log2 fold change [18]	log2 fold change [19]	log2 fold change [20]
TRIM33 isoform 2 (UniProt Q9UPN9)	0.004	-0.016	0.014	0.004	-0.002	0.003	0.008	-0.03	0.006	-0.02	0.04	0.006	0.024	0.022	-0.026	0.01	0	-0.014	0.019	0.005
THADA (UniProt Q6YHU6)	0.059	-0.003	0	0.004	-0.011	-0.004	-0.017	-0.024	0.017	-0.017	0.011	0.006	-0.009	-0.029	-0.016	-0.01	0.012	0.028	0.03	0.013
TMEM87B (UniProt Q96K49)	-0.016	0.103	0.093	-0.003	0.117	0.03	-0.019	0.006	-0.008	-0.045	-0.076	-0.017	-0.003	-0.001	-0.047	-0.011	-0.01	-0.012	0.028	-0.012
TDRD3 isoform 3 (UniProt Q9H7E2)	0.051	-0.029	-0.019	0.086	0.005	0.257	-0.085	-0.059	0	0.051	-0.03	0.009	-0.094	0.01	-0.018	-0.073	-0.004	0	-0.102	0.026
TELO2 (UniProt Q9Y4R8)	0.023	0.006	-0.035	0.025	0.048	0	0.011	-0.031	0.002	0.009	-0.023	0	0.019	-0.052	0.002	0.029	-0.015	0.006	0.014	0.017
UGDH (UniProt O60701)	0.002	0.046	-0.02	-0.009	0.02	-0.041	-0.051	-0.004	-0.052	-0.053	0.02	0.02	0.085	-0.004	-0.004	0.019	0.215 (active)	-0.037	0.058	0.031
TK1 (UniProt P04183)	0.003	-0.112	0.036	-0.001	0.028	-0.003	0.021	0.013	0.017	0.008	0.004	-0.004	0.023	-0.022	-0.029	0	0.006	0.046	-0.014	-0.006
TOX4 (UniProt O94842)	-0.016	-0.025	0.049	0.037	-0.052	0.04	-0.003	-0.014	0.053	-0.025	-0.009	0.054	0.009	-0.034	-0.008	0.024	-0.002	0.033	0.023	0.006
TRAPPC12 (UniProt Q8WVT3)	-0.049	-0.01	-0.048	-0.047	-0.018	-0.005	-0.061	-0.003	-0.005	0.027	0.001	-0.011	0.064	0.02	-0.014	-0.022	-0.003	0.008	-0.001	0.009
TUBB4B (UniProt P68371)	0.008	-0.059	0.019	-0.018	0.005	-0.024	-0.011	0.019	0.03	0.04	-0.012	0.029	0.026	0.029	0.02	0.011	0.022	-0.05	0.035	0.018
TRNAU1AP (UniProt Q9NX07)	0.019	0.083	-0.037	0.114	0.038	-0.028	-0.31	-0.071	0.015	-0.005	-0.013	-0.212	0.07	-0.045	0.039	-0.008	0.02	-0.035	0.034	0.021
THEMIS2 (UniProt Q5TEJ8)	-0.035	0.006	0.004	0.036	0.031	-0.041	-0.024	-0.02	0.042	0.031	0.029	-0.038	0.059	-0.037	-0.009	0.029	-0.051	-0.023	-0.042	0.126
UBXN6 (UniProt Q9BZV1)	-0.02	0.001	0.001	-0.024	0.006	0.036	-0.073	0	-0.005	-0.007	0.046	0.174	0.037	-0.012	0.019	0.121	-0.059	-0.038	0.031	0.041
TRIP13 (UniProt Q15645)	0.034	-0.117	0.007	0.04	-0.034	0.009	-0.038	0	-0.002	0.005	-0.025	-0.013	0.039	0.023	-0.022	-0.004	0.006	0.029	0.045	0.001
UFSP2 (UniProt Q9NUQ7)	-0.04	-0.034	0.028	0.098	-0.015	-0.042	-0.055	-0.026	-0.037	0.023	0.004	-0.005	0.023	-0.004	-0.023	0.01	0.005	-0.036	-0.003	-0.006
